Test systems include DU-145 prostate; K-562 leukemia; MALME-3M melanoma; MDA-MB-231 breast; RXF 393 renal; SF-268 CNS; SF-295 CNS; SF-539 CNS; UACC-257 melanoma; M14 melanoma.
Assay in all cases: NCI-60 one-dose screen, 48 h (100 = growth as untreated, 0 = no growth, -100 = all killed)
What all share (conditions): 10 µM unless noted

This is part of a sample that, as a whole, favours compounds with a hit. Of some 83,000 tested, about 20% had one in any assay.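 Negative percent growth values reflect cell death: -40 means 40% of the cells present at the start died, and -100 means all died.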 A number with no mark means an inactive call. Calls of active or inactive are those of the source. How the source made its calls: active means growth percent below 10; inactive means the rest.

Regarding `O=c1cc(-c2ccc(Cl)cc2)[nH]c2ccccc12`, the growth was 97.4% in the test on DU-145 prostate; 33% with K-562 leukemia; 84.7% with MALME-3M melanoma; 81.6% in the test on MDA-MB-231 breast; 76.4% in the test on RXF 393 renal; 86.1% with SF-268 CNS. Further, the growth in the test on SF-295 CNS was 84.1%; in the test with SF-539 CNS, 94.5%; in the test with UACC-257 melanoma, 73.3%; with M14 melanoma, 71.8%.
Turning to `COc1cc(/C=C/C(=O)N2CCN(C(=O)c3cc(OC)c(OC)c(OC)c3)CC2)ccc1OCCCN1C(=O)c2cccc3cccc(c23)C1=O`, the growth with DU-145 prostate was 79.1%; in the test with K-562 leukemia it was 78.7%; in the test with MALME-3M melanoma it was 125%; in the test on MDA-MB-231 breast, 101%; in the test with RXF 393 renal it was 74.2%; in the test with SF-268 CNS, 90.6%. The growth is 71.9% with SF-295 CNS, 99.9% in the test on SF-539 CNS, 101% in the test with UACC-257 melanoma and 99.3% with M14 melanoma.
As for `O=C(Cc1ccc(F)c(F)c1)Nc1cc(C2(C(F)(F)F)CC2)nn1Cc1ccccc1`, the growth was 20.5% in the test on DU-145 prostate; 13.3% in the test on K-562 leukemia; -37.7% (active) in the test on MALME-3M melanoma; -70.7% (active) in the test with MDA-MB-231 breast; -26.9% (active) in the test with RXF 393 renal; 9.11% (active) in the test on SF-268 CNS. In addition, the growth in the test with SF-295 CNS is -1.31% (active); in the test with SF-539 CNS, 16.3%; with UACC-257 melanoma, -14.6% (active); with M14 melanoma it was 20.2%.
Turning to `CN(C)CCCn1c(=O)c2ccccc2c2ccccc21`, the growth with DU-145 prostate was 44.1%; in the test with K-562 leukemia it was 88.1%; in the test on MALME-3M melanoma it was 100%; with MDA-MB-231 breast, 67%; in the test on RXF 393 renal, 74.7%; in the test on SF-268 CNS, 68.2%. The growth in the test with SF-295 CNS was 83.3%; in the test on SF-539 CNS, 85.6%; in the test with UACC-257 melanoma, 93.8%; in the test with M14 melanoma it was 87.8%.
In the case of `Cc1cccc(NC(=O)CSc2nc3ccccc3[nH]2)c1`, the growth was 107% in the test on DU-145 prostate; 102% in the test with K-562 leukemia; 105% with MALME-3M melanoma; 88.5% with MDA-MB-231 breast; 99% with RXF 393 renal; 95.2% in the test on SF-268 CNS. For the same compound, the growth was 105% in the test on SF-295 CNS, 98.1% with SF-539 CNS, 111% in the test on UACC-257 melanoma and 107% in the test on M14 melanoma.
Regarding `Cc1c(Cl)cc(-n2c(=O)c3ccccc3c3ccccc3c2=O)cc1Cl`, the growth in the test on DU-145 prostate is 121%; with K-562 leukemia it was 106%; in the test with MALME-3M melanoma, 90.5%; with MDA-MB-231 breast, 84.2%; in the test with RXF 393 renal it was 123%; in the test with SF-268 CNS it was 105%. Further, the growth is 102% with SF-295 CNS, 110% with SF-539 CNS, 104% in the test on UACC-257 melanoma and 93% in the test on M14 melanoma.
In the case of `O=c1c2cc(F)ccc2sc2c(NCCCN3CCCC3)nc3ccccc3c12`, the growth with DU-145 prostate was 60.1%; in the test with K-562 leukemia, -29.7% (active); in the test with MALME-3M melanoma it was 26.5%; in the test on MDA-MB-231 breast, 21.1%; in the test on RXF 393 renal, 22.7%; in the test on SF-268 CNS, 47.6%. Also, the growth with SF-295 CNS is 55.1%; with SF-539 CNS, 65.3%; in the test with UACC-257 melanoma, 54.2%; in the test on M14 melanoma, -64.2% (active).
Take `O=C(O)c1ccc2c(c1Cl)C(=O)c1ccccc1C2=O`: the growth is 107% in the test with DU-145 prostate; 73.7% with K-562 leukemia; 132% with MALME-3M melanoma; 112% with MDA-MB-231 breast; 165% with RXF 393 renal; 113% in the test on SF-268 CNS. Besides, the growth is 108% in the test with SF-295 CNS, 102% in the test on SF-539 CNS, 109% in the test on UACC-257 melanoma and 103% in the test with M14 melanoma.
As for `CCCCCCCOc1c(OC)cc(C2CC(=O)Nc3c2c(C)nn3-c2nc3ccccc3[nH]2)cc1OC` (stereo not given), the growth is 29.6% in the test with DU-145 prostate; 21% in the test with K-562 leukemia; -51.5% (active) in the test with MALME-3M melanoma; -66.3% (active) in the test with MDA-MB-231 breast; -40.1% (active) in the test with RXF 393 renal; -9.44% (active) with SF-268 CNS. Also, the growth was -57.4% (active) with SF-295 CNS, -88.5% (active) in the test on SF-539 CNS, 10.1% in the test with UACC-257 melanoma and 4.61% (active) in the test on M14 melanoma.
`Cc1ccc(Nc2ccc(Nc3ccc(C)cc3)c3c2C(=O)c2cccc(O)c2C3=O)cc1`: the growth is 114% in the test on DU-145 prostate; 94.3% in the test on K-562 leukemia; 120% in the test with MALME-3M melanoma; 88.7% with MDA-MB-231 breast; 110% in the test with RXF 393 renal; 104% in the test on SF-268 CNS. Besides, the growth in the test on SF-295 CNS is 126%; with SF-539 CNS, 105%; in the test on UACC-257 melanoma it was 105%; in the test with M14 melanoma, 104%.
As for `Cn1c2c(c3ccc(Cl)c(Cl)c31)C(C#N)C1(CCNCC1)NC2=O` (stereo not given), the growth in the test on DU-145 prostate is 69.1%; with K-562 leukemia, 26.1%; with MALME-3M melanoma, 58.1%; in the test with MDA-MB-231 breast it was 42.2%; with RXF 393 renal it was 25.9%; with SF-268 CNS, 48.6%. Further, the growth in the test with SF-295 CNS is 58.3%; in the test with SF-539 CNS it was 56.8%; in the test on UACC-257 melanoma it was 39.9%; with M14 melanoma it was 16.1%.
In the case of `N/C(=N/N=C/c1ccccc1)N/N=C\c1ccccc1`, the growth with DU-145 prostate was 73.6%; in the test on K-562 leukemia it was 21.8%; in the test with MALME-3M melanoma it was 67.4%; in the test with MDA-MB-231 breast, 76.3%; with RXF 393 renal, 24.8%; with SF-268 CNS, 76%. Besides, the growth in the test on SF-295 CNS was 66.9%; in the test on SF-539 CNS it was 58%; in the test on UACC-257 melanoma it was 68.5%; in the test on M14 melanoma it was 26.8%.
`CNC(=O)NCC1OC(n2cnc3c(NC(=O)Nc4ccccc4)ncnc32)C(O[Si](C)(C)C(C)(C)C)C1CC(=O)N(C)OC` (stereo not given): the growth in the test with DU-145 prostate was 25.3%; with K-562 leukemia, 16.1%; in the test on MALME-3M melanoma, 12.3%; with MDA-MB-231 breast, 15.2%; in the test on RXF 393 renal it was -68.2% (active); with SF-268 CNS, 33.2%. The growth with SF-295 CNS was -41.2% (active); with SF-539 CNS, 0.123% (active); in the test with UACC-257 melanoma it was 5.59% (active); with M14 melanoma it was 34.4%.
With `Cc1cc(Cl)ccc1Nc1nc(C(F)(F)F)ccc1C(=O)N/N=C/c1ccc(N(C)C)cc1`, the growth with DU-145 prostate was 40.3%; with K-562 leukemia it was 18.9%; in the test on MALME-3M melanoma, 22.1%; in the test on MDA-MB-231 breast it was 22%; in the test on RXF 393 renal, -4.86% (active); in the test with SF-268 CNS, 31.8%. Further, the growth in the test on SF-295 CNS is -7.53% (active); with SF-539 CNS it was 41.4%; with UACC-257 melanoma it was 30%; with M14 melanoma, 33.9%.

For the origin of these results see PubChem BioAssay (NCI).
